Measured values from the supplement of paper PMC6411743.
± gives the standard deviation of the averaged measurements. Targets with the largest changes are over-represented here; the source holds about 6,500 in all.

Assays:
Assay in all cases: NP40-soluble protein abundance relative to vehicle (solubility fold change) (ratio); higher = more soluble protein in presence of ATP
A0A087WWP8 = A0A087WWP8 (UniProt Q5VWQ0)
Summary of the method: (§1)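 Jurkat crude lysate prepared with a Dounce homogeniser was treated at eight concentrations spanning 0.1 to 10 mM, 10 min at room temperature then 3 min at 37 °C. Solubilisation with 0.8% NP40 and benzonase and ultracentrifugation preceded TMT labelling of the supernatant for LC-MS/MS. Fold change against the detergent-processed vehicle was determined per replicate from vsn-normalised intensities, across three independent experiments.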

A0A087WWS1|Q96FV9 = target: T1, A0A087WWS1|Q96FV9 (UniProt Q96FV9)
T1 sequence (whole entry): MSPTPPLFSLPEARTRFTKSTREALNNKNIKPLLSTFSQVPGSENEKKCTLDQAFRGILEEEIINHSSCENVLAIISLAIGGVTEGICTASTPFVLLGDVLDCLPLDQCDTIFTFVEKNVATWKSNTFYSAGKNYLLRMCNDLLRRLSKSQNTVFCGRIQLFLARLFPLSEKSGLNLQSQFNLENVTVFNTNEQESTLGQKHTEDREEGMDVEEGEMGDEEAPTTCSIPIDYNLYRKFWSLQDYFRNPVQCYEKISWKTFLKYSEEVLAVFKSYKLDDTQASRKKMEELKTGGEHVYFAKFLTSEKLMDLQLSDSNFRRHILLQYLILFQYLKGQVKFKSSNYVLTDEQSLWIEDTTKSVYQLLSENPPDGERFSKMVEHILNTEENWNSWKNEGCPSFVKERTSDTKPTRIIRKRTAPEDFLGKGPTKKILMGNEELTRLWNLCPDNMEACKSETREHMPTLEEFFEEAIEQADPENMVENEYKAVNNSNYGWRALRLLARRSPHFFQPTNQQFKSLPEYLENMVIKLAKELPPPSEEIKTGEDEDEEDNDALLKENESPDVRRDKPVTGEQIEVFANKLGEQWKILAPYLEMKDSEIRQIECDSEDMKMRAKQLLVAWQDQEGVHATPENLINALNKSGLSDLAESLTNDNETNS
Summary of the method: as §1

A0A087WXC5|O95299|H7C2X4 = A0A087WXC5|O95299|H7C2X4 (UniProt O95299)
Summary of the method: as §1

[1] = target: A0A087WY00|F8W6H6|Q9Y4I1|Q9Y4I1-2|Q9Y4I1-3|G3V394 (UniProt Q9Y4I1)
Summary of the method: as §1

A0A087WYG2|E9PFH7|Q9UPT6 = target: T2, A0A087WYG2|E9PFH7|Q9UPT6 (UniProt Q9UPT6)
T2 sequence (whole entry): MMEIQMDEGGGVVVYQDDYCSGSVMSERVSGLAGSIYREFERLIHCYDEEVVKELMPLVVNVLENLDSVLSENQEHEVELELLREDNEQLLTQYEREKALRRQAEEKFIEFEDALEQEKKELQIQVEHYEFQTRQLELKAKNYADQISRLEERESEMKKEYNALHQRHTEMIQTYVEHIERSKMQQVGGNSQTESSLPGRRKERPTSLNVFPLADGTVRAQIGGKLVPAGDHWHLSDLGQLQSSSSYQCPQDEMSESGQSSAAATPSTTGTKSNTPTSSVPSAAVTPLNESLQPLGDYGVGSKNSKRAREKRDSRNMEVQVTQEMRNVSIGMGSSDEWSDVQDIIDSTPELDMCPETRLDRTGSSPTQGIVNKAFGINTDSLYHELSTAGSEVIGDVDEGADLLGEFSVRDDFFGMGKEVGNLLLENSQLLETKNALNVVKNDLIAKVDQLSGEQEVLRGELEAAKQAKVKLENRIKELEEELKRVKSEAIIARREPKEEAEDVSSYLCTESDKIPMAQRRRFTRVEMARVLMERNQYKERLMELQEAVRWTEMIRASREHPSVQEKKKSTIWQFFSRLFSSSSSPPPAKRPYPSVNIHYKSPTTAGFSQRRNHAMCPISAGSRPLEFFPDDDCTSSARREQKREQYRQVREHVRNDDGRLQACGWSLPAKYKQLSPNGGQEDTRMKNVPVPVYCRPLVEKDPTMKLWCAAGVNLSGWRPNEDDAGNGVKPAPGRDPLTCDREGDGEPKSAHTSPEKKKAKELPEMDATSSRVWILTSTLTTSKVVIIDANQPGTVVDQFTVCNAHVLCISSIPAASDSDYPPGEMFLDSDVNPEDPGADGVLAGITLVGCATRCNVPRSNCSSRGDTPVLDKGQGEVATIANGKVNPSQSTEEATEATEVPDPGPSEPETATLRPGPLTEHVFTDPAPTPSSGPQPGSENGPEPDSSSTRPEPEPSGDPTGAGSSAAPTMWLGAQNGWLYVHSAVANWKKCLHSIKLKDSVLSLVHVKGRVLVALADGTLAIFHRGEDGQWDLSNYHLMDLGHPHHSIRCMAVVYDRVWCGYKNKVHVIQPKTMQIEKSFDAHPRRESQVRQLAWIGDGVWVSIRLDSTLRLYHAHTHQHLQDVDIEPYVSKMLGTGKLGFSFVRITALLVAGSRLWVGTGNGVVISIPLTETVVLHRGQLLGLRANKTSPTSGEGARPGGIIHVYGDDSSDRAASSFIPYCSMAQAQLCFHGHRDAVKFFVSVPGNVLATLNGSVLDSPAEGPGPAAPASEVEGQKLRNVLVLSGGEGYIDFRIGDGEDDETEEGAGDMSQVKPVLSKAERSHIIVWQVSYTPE
Summary of the method: as §1

Sequence of A0A087WY00|F8W6H6|Q9Y4I1|Q9Y4I1-2|Q9Y4I1-3|G3V394 (Q9Y4I1 whole entry, one chain of several): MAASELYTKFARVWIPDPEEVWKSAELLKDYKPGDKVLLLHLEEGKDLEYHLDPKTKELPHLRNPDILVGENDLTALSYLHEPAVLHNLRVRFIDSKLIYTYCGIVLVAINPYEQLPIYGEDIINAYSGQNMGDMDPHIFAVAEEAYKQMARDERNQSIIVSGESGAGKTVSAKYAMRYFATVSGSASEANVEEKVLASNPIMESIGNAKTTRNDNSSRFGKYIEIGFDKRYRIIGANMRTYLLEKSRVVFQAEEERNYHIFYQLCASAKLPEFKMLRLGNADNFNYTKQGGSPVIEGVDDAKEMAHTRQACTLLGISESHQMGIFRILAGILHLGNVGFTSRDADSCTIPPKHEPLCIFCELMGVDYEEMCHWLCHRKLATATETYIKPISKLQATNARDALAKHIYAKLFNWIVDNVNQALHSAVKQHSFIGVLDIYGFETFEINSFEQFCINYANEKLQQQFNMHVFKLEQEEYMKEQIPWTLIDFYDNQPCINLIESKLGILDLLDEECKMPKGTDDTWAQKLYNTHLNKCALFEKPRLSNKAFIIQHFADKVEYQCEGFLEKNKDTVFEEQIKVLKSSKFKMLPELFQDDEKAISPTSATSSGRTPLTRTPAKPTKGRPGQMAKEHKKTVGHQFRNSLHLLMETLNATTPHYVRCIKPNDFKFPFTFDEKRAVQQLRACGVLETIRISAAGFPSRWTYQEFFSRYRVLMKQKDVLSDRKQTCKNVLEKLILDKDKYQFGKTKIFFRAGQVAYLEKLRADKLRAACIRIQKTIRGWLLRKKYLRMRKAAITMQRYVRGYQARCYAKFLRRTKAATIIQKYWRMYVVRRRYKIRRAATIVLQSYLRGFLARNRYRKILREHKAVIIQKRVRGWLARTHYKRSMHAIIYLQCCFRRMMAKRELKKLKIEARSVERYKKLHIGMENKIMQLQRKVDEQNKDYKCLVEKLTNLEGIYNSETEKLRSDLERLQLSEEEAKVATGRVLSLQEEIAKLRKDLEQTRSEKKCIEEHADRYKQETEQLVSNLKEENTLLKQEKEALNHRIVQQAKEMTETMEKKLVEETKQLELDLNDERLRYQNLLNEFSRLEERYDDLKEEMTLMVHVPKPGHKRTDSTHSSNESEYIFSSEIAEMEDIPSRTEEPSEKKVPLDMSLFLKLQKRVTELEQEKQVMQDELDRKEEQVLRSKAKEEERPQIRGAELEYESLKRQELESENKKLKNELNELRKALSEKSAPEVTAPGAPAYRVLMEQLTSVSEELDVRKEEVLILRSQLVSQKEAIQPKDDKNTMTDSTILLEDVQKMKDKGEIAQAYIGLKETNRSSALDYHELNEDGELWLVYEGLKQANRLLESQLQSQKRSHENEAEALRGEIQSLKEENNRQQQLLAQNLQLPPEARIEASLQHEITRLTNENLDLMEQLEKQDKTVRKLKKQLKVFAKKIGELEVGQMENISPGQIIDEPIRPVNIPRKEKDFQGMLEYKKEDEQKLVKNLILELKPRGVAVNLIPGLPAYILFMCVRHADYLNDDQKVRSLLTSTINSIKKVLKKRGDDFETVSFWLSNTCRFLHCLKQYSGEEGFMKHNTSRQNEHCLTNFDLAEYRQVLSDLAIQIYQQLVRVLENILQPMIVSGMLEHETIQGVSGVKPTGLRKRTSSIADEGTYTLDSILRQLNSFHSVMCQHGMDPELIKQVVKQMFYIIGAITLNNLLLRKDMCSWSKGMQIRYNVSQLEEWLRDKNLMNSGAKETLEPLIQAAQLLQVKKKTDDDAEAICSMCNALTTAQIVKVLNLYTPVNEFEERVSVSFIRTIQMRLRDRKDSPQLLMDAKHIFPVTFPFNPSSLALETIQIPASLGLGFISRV
Sequence of A0A087WWP8 (Q5VWQ0 whole entry): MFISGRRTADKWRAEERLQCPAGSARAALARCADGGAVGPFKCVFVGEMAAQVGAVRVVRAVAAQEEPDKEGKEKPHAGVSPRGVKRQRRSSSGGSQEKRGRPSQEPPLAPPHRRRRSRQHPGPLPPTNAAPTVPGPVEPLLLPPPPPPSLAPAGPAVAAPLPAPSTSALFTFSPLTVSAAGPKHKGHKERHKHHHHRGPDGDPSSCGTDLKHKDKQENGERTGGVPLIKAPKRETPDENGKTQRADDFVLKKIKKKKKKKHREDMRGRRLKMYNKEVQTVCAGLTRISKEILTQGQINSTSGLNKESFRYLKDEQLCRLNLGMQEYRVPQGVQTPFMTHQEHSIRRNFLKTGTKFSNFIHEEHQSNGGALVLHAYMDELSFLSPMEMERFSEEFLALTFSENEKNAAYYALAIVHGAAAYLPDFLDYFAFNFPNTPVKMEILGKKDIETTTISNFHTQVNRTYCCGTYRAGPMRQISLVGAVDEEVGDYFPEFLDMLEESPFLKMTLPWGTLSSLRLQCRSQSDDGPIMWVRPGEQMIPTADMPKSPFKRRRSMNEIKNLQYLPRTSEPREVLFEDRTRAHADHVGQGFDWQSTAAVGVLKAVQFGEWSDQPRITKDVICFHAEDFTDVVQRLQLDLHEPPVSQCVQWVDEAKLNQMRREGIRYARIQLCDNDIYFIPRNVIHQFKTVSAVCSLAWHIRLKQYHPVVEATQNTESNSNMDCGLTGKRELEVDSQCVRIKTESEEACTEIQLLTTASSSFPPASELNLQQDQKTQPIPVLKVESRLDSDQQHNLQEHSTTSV
Sequence of A0A087WXC5|O95299|H7C2X4 (O95299 whole entry, one chain of several): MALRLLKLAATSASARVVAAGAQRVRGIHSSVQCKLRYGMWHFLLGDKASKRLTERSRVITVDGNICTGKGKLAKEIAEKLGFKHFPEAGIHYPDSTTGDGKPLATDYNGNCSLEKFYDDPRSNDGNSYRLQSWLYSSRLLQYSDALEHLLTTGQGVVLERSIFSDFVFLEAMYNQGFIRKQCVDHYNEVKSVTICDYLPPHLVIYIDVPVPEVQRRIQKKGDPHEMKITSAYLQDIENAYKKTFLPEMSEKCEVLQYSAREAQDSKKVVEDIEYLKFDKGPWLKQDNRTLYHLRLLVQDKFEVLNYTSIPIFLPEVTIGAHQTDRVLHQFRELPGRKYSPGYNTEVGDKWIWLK

`Nc1ncnc2c1ncn2[C@@H]1O[C@H](COP(=O)(O)OP(=O)(O)OP(=O)(O)O)[C@@H](O)[C@H]1O` [adenosine triphosphate] was tested, and the NP40-soluble protein abundance (A0A087WWP8; concentration: 6mM) was 1.68 ± 0.048, the NP40-soluble protein abundance (A0A087WWP8; concentration: 8mM) was 1.68 ± 0.069 and the NP40-soluble protein abundance (A0A087WWP8; concentration: 10mM) was 1.69 ± 0.063. The NP40-soluble protein abundance (A0A087WWS1|Q96FV9; concentration: 1mM) was 1.509 ± 0.011, the NP40-soluble protein abundance (A0A087WWS1|Q96FV9; concentration: 2mM) was 1.65 ± 0.068 and the NP40-soluble protein abundance (A0A087WWS1|Q96FV9; concentration: 4mM) was 1.89 ± 0.099. For the same compound, the NP40-soluble protein abundance (A0A087WWS1|Q96FV9; concentration: 6mM) was 2.14 ± 0.2, the NP40-soluble protein abundance (A0A087WWS1|Q96FV9; concentration: 8mM) was 2.31 ± 0.075 and the NP40-soluble protein abundance (A0A087WWS1|Q96FV9; concentration: 10mM) was 2.4 ± 0.13. The NP40-soluble protein abundance (A0A087WXC5|O95299|H7C2X4; concentration: 1mM) was 1.03 ± 0.024, the NP40-soluble protein abundance (A0A087WXC5|O95299|H7C2X4; concentration: 2mM) was 1.02 ± 0.033 and the NP40-soluble protein abundance (A0A087WXC5|O95299|H7C2X4; concentration: 4mM) was 0.982 ± 0.034. For the same compound, the NP40-soluble protein abundance (A0A087WXC5|O95299|H7C2X4; concentration: 6mM) was 1 ± 0.022, the NP40-soluble protein abundance (A0A087WXC5|O95299|H7C2X4; concentration: 8mM) was 1.02 ± 0.023 and the NP40-soluble protein abundance (A0A087WXC5|O95299|H7C2X4; concentration: 10mM) was 1 ± 0.034. For the same compound, the NP40-soluble protein abundance ([1]; concentration: 1mM) was 2.94 ± 0.086, the NP40-soluble protein abundance ([1]; concentration: 2mM) was 2.89 ± 0.071 and the NP40-soluble protein abundance ([1]; concentration: 4mM) was 2.94 ± 0.14. The NP40-soluble protein abundance ([1]; concentration: 6mM) was 2.96 ± 0.19, the NP40-soluble protein abundance ([1]; concentration: 8mM) was 2.96 ± 0.088 and the NP40-soluble protein abundance ([1]; concentration: 10mM) was 2.84 ± 0.062. It also gave an NP40-soluble protein abundance (A0A087WYG2|E9PFH7|Q9UPT6; concentration: 1mM) of 0.979 ± 0.055, an NP40-soluble protein abundance (A0A087WYG2|E9PFH7|Q9UPT6; concentration: 2mM) of 0.996 ± 0.054 and an NP40-soluble protein abundance (A0A087WYG2|E9PFH7|Q9UPT6; concentration: 4mM) of 0.993 ± 0.097. It also gave an NP40-soluble protein abundance (A0A087WYG2|E9PFH7|Q9UPT6; concentration: 6mM) of 0.988 ± 0.094, an NP40-soluble protein abundance (A0A087WYG2|E9PFH7|Q9UPT6; concentration: 8mM) of 0.959 ± 0.066 and an NP40-soluble protein abundance (A0A087WYG2|E9PFH7|Q9UPT6; concentration: 10mM) of 0.956 ± 0.029.
